{"source": "the supplement of paper PMC3334620", "note": "The full ranking holds about 33,000 sequences; the median of “E-score (-0.5 to 0.5)” is about -0.016, and the highest 2% start at about 0.31. Many of the other results were omitted from the sample, so the highest values are more common in it than they were."}
{"target": "Cst6 (UniProt P40535)", "sequence (P40535 whole entry, the tested form may be a part)": "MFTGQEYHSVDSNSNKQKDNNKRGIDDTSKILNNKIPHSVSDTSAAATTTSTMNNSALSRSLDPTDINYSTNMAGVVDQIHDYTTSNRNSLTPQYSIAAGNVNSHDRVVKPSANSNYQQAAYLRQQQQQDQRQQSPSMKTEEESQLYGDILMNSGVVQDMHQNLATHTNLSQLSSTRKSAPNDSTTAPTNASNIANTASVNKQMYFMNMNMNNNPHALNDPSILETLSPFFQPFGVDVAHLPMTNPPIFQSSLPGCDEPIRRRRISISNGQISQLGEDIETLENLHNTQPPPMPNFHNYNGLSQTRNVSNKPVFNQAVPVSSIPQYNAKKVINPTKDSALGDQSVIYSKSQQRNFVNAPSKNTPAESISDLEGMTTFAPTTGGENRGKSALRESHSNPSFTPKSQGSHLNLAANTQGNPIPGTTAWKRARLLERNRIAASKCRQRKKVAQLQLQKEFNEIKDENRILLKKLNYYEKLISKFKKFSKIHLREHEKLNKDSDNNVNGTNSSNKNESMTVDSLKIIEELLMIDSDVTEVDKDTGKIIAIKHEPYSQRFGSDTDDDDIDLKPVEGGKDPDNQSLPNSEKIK", "assay": "PBM E-score (8-mer binding enrichment) (E-score (-0.5 to 0.5)); higher = stronger / more preferred TF binding", "conditions": "protein concentration: 200 nM; construct: GST-DNA-binding domain", "procedure,_shortened": "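Universal all-10-mer Agilent arrays, fresh or stripped once, were converted to double-stranded form by primer extension. GST-tagged yeast transcription factors from PURExpress in vitro transcription/translation, full-length or DNA-binding domain only, were applied at about 100-200 nM and detected with fluorescent anti-GST. After masliner normalisation, the Universal PBM Analysis Suite scored each ungapped eight-base word together with its reverse complement by E-score.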"}
{"sequence": "CAAAGCGA", "PBM E-score": -0.0448}
{"sequence": "GGAGCTGA", "PBM E-score": -0.207}
{"sequence": "TGACCTAA", "PBM E-score": 0.362}
{"sequence": "GAGATGTA", "PBM E-score": 0.0936}
{"sequence": "ATGACAGA", "PBM E-score": 0.243}
{"sequence": "ATGACCTA", "PBM E-score": 0.346}
{"sequence": "AGGGCACT", "PBM E-score": -0.0161}
{"sequence": "TCACAGAA", "PBM E-score": 0.133}
{"sequence": "ATCCATTG", "PBM E-score": 0.0328}
{"sequence": "CAACGCCG", "PBM E-score": 0.191}
{"sequence": "AACGTCAA", "PBM E-score": 0.401}
{"sequence": "CCTAGTAA", "PBM E-score": -0.194}
{"sequence": "GCGTCAGC", "PBM E-score": 0.15}
{"sequence": "GACGTCCA", "PBM E-score": 0.276}
{"sequence": "AGAGTTTA", "PBM E-score": 0.176}
{"sequence": "CTAGTGCC", "PBM E-score": -0.125}
{"sequence": "TAACAAAA", "PBM E-score": 0.353}
{"sequence": "AGCAGTGG", "PBM E-score": -0.048}
{"sequence": "AATACGCC", "PBM E-score": 0.104}
{"sequence": "CTCACCAA", "PBM E-score": 0.102}
{"sequence": "ACGCTCCG", "PBM E-score": -0.119}
{"sequence": "GCATAACA", "PBM E-score": 0.124}
{"sequence": "AACGTCGA", "PBM E-score": 0.133}
{"sequence": "ATGCCGCA", "PBM E-score": 0.353}
{"sequence": "CAAACCAG", "PBM E-score": -0.0964}
{"sequence": "CATCAAAG", "PBM E-score": 0.0154}
{"sequence": "AGATGACC", "PBM E-score": 0.0152}
{"sequence": "AACGTACA", "PBM E-score": 0.0856}
{"sequence": "CGACATCG", "PBM E-score": -0.122}
{"sequence": "AAAATCGG", "PBM E-score": -0.00802}
{"sequence": "AGACGGCC", "PBM E-score": -0.214}
{"sequence": "ATAGATGC", "PBM E-score": -0.0272}
{"sequence": "GTATTGAC", "PBM E-score": 0.148}
{"sequence": "CCCGTCAA", "PBM E-score": -0.228}
{"sequence": "CGCTGACC", "PBM E-score": -0.0695}
{"sequence": "GCGTTATA", "PBM E-score": 0.0248}
{"sequence": "ATATTCGA", "PBM E-score": -0.111}
{"sequence": "CGAACTAG", "PBM E-score": 0.0382}
{"sequence": "AGTCATCA", "PBM E-score": 0.0814}
{"sequence": "ACGACGCG", "PBM E-score": 0.127}
{"sequence": "GATACGTA", "PBM E-score": 0.332}
{"sequence": "AGGTGACG", "PBM E-score": 0.452}
{"sequence": "AATTTTAC", "PBM E-score": 0.326}
{"sequence": "AGTGGGTG", "PBM E-score": 0.0423}
{"sequence": "CCAGTGCA", "PBM E-score": -0.185}
{"sequence": "CTAGTTCC", "PBM E-score": 0.0382}
{"sequence": "AACGGCAG", "PBM E-score": 0.134}
{"sequence": "AACTTGCT", "PBM E-score": -0.117}
{"sequence": "CAATAAAA", "PBM E-score": 0.165}
{"sequence": "AGACAACA", "PBM E-score": 0.0611}
{"sequence": "CTTATGAC", "PBM E-score": 0.368}
{"sequence": "ATAACGTC", "PBM E-score": 0.38}
{"sequence": "ATGTTTCG", "PBM E-score": 0.263}
{"sequence": "ATACGTAA", "PBM E-score": 0.463}
{"sequence": "ATCTCGTG", "PBM E-score": -0.0972}
{"sequence": "CTCTGAAA", "PBM E-score": -0.0419}
{"sequence": "ACGACGAA", "PBM E-score": 0.0916}
{"sequence": "CCCGCCGC", "PBM E-score": 0.126}
{"sequence": "ACATCATG", "PBM E-score": 0.409}
{"sequence": "ACTATGAC", "PBM E-score": 0.264}
{"sequence": "TACTGGCA", "PBM E-score": -0.0625}
{"sequence": "GATGATTA", "PBM E-score": 0.2}
{"sequence": "GTGCGGCA", "PBM E-score": 0.311}
{"sequence": "AAATAAAA", "PBM E-score": 0.186}
{"sequence": "AGGATGAC", "PBM E-score": 0.208}
{"sequence": "CGATTACC", "PBM E-score": -0.107}
{"sequence": "AACAAATA", "PBM E-score": 0.242}
{"sequence": "ACCAAACA", "PBM E-score": 0.277}
{"sequence": "AAGTGACA", "PBM E-score": 0.357}
{"sequence": "ACTGACGA", "PBM E-score": 0.201}
{"sequence": "GAACAAAA", "PBM E-score": 0.186}
{"sequence": "AAAACCGA", "PBM E-score": 0.0246}
{"sequence": "CATTGCGC", "PBM E-score": 0.0683}
{"sequence": "GAACCAAA", "PBM E-score": -0.0818}
{"sequence": "AGGGAAGG", "PBM E-score": -0.28}
{"sequence": "ACGGCGGC", "PBM E-score": 0.156}
{"sequence": "GGAGATTA", "PBM E-score": 0.13}
{"sequence": "CAGGTGAC", "PBM E-score": 0.258}
{"sequence": "CCAAACCC", "PBM E-score": -0.126}
{"sequence": "GAACGGCA", "PBM E-score": 0.352}
{"sequence": "ACATCACT", "PBM E-score": 0.401}
{"sequence": "CGTCAACA", "PBM E-score": 0.407}
{"sequence": "TGTGGAAA", "PBM E-score": 0.186}
{"sequence": "AGGTCACT", "PBM E-score": -0.0496}
{"sequence": "TCAACCCA", "PBM E-score": -0.0214}
{"sequence": "ATTTTATA", "PBM E-score": 0.321}
{"sequence": "GAGAGAGC", "PBM E-score": -0.197}
{"sequence": "ATTATGTC", "PBM E-score": 0.359}
{"sequence": "CTGATTAA", "PBM E-score": 0.161}
{"sequence": "CTAGATTC", "PBM E-score": -0.0987}
{"sequence": "AACCTTCG", "PBM E-score": 0.0222}
{"sequence": "CCAGTGTC", "PBM E-score": -0.108}
{"sequence": "CCCCTACG", "PBM E-score": -0.298}
{"sequence": "CTTATAAA", "PBM E-score": 0.138}
{"sequence": "GTAAGTCA", "PBM E-score": 0.132}
{"sequence": "AAGTAAGC", "PBM E-score": 0.0657}
{"sequence": "AGCGCGTA", "PBM E-score": 0.177}
{"sequence": "GTCACTTA", "PBM E-score": 0.331}
{"sequence": "TCACGTAA", "PBM E-score": 0.415}
{"sequence": "AAGTGACC", "PBM E-score": -0.131}
{"sequence": "AGTGATGC", "PBM E-score": 0.317}
{"sequence": "AAAGCGCC", "PBM E-score": 0.113}
{"sequence": "CCAAAAGA", "PBM E-score": 0.207}
{"sequence": "ATACGTTC", "PBM E-score": 0.0426}
{"sequence": "AACACAAA", "PBM E-score": 0.0222}
{"sequence": "CGTGAGAG", "PBM E-score": -0.269}
{"sequence": "CAATGATA", "PBM E-score": 0.268}
{"sequence": "CGCCATGC", "PBM E-score": 0.0733}
{"sequence": "GTTTGGTA", "PBM E-score": 0.213}
{"sequence": "TCAGAGGA", "PBM E-score": -0.193}
{"sequence": "GGAGGCCA", "PBM E-score": -0.314}
{"sequence": "CCGCGTCG", "PBM E-score": 0.0654}
{"sequence": "AGTCACAG", "PBM E-score": -0.0682}
